From PubChem
tim23-1 inh: tim23-1 yeast growth inhibition. 330,000 compounds, 1.3% hits. S. cerevisiae tim23-1 growth, BacTiter-Glo luminescence, 24 h. AID 463212. inhibition, % at 20 µM;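 active = growth inhibition of the mutant yeast at or above 50%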;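 also: temperature-sensitive mutant grown at 25 °C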
PfHsp90 set2: inhibits growth of yeast expressing Plasmodium falciparum Hsp90; AID 504621; 310,000 compounds, 0.32% hits; S. cerevisiae expressing PfHsp90, BacTiter-Glo ATP, 48 h; yeast lacking PDR1 and PDR3 efflux regulators; inhibition, % at 9.4 µM;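 active = every replicate shows inhibition above about 80%, whatever the replicate mean, limit read from the data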
tim10-1 inh: growth inhibitors of tim10-1 mutant yeast. S. cerevisiae tim10-1 ts strain growth, BacTiter-Glo, 24 h. inhibition, % at 20 µM. 330,000 compounds, 2.2% hits. AID 463190;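 active = inhibition of at least 40%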;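 also: mutant grown at 25 °C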
V-ATPase pH: alters yeast V-ATPase proton transport. S. cerevisiae, pHLuorin cytosolic pH fluorescence. response, % at 10 µM. 350,000 compounds, 0.37% hits. AID 504577; in the data active = response mostly above about 7.3%, no sharp cut-off; inactive = mostly below about 5.4%; also: actives read high
TIM10 inh: inhibits growth of TIM10 yeast strain | AID 463195 | S. cerevisiae TIM10 strain growth, BacTiter-Glo luminescence, 24 h | 330,000 compounds, 1.4% hits | inhibition, % at 10 µM;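 active = inhibition of 40% or more at the single tested concentration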;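 also: wild-type TIM10 isogenic control strain grown at permissive 25 °C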
tim23-1 conf: confirmation of tim23-1 mutant yeast growth inhibitors. 4,400 compounds, 83% hits. inhibition, % at 20 µM. shares compounds with tim23-1 inh. S. cerevisiae tim23-1 growth, BacTiter-Glo luminescence, 24 h;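 active = inhibition above about 39% in either of two replicate wells at 20 µM, limit read from the data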;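 also: temperature-sensitive tim23-1 mutant grown at 25 °C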
Large screens that a line does not name were inactive (follow-up assays come after a bar, where shown). The list is not random: actives were taken first. Their share in the collection is about 3.7%.

CC1CCCc2sc3nc(NCc4ccco4)n4ncnc4c3c21 (stereo not given)	tim23-1 inh 50 | tim23-1 conf 49
CCOC(=O)C1=CNS(=O)(=O)NC1c1ccc(OC(C)=O)cc1 (stereo not given)	none
Cc1nc2ccccc2nc1Nc1cccc(Cl)c1	tim23-1 inh 61 | tim23-1 conf 41
Cc1ccc(C(=O)O/N=C(\c2ccccc2)c2ccncc2)cc1	none
COc1ccc(CNC(=O)COC(=O)CCc2c[nH]c3ccccc23)cc1	none
O=C(Nc1cccc(NC(=O)c2cccs2)c1)c1ccc(Br)o1	tim23-1 inh 61 | tim23-1 conf 72
CC1=NN(c2ccc(Cl)cc2)C(=O)C1C(c1ccccc1O)c1c(C)[nH]n(-c2ccc(Cl)cc2)c1=O (stereo not given)	tim23-1 inh 57 | tim23-1 conf 49
COc1ccc(S(=O)(=O)N(CC(=O)N2CCN(C)CC2)c2ccc(C)cc2)cc1Br	none
CC12CCC(=O)N1C(C(=O)NCc1ccccc1F)CS2 (stereo not given)	none (no result: PfHsp90 set2)
Cc1ccccc1OCc1nc2ccccc2c(=O)n1NC(=O)c1ccco1	tim23-1 inh 53 | tim23-1 conf inactive
COc1ccc(CN(CC(O)COCc2ccccc2)S(=O)(=O)c2ccccc2Br)cc1OC (stereo not given)	tim23-1 inh 50 | tim23-1 conf 36
O=C(/C=C/c1ccccc1[N+](=O)[O-])OCC(=O)c1ccccc1	none
CSc1nnc(C)c(/C=C/NOCc2ccc(Cl)cc2)n1	tim23-1 inh 54 | tim23-1 conf 72
COc1ccccc1CNC(=O)OCc1nccnc1C(=O)Nc1ccc(Br)cn1	none
CSc1ccc(C=NNc2ccc(S(=O)(=O)Nc3ccccc3C(=O)O)cc2[N+](=O)[O-])cc1	none
Cc1ccc(S(=O)(=O)N(C)C)cc1NC(=O)CSc1nc2ncc(Cl)cc2[nH]1	none
COc1ccc(O)c(C(=O)c2cnn(C(=O)c3cc(C)oc3C)c2)c1	tim23-1 inh 58 | tim23-1 conf 55
O/N=C/c1ccccc1OCc1ccccc1Cl	none
O=C1c2ccccc2C(=O)N1c1nc(-c2cccs2)cs1	tim23-1 inh 77 | tim23-1 conf 41
COc1ccc(-c2csc(NC(=O)CSCc3c(C)noc3C)n2)cc1OC	none
COc1cc(OC)cc(C(=O)OCC(=O)Nc2nnc(-c3ccccc3)o2)c1	none (no result: tim23-1 inh, tim10-1 inh, TIM10 inh)
COc1ncnc2c1ncn2CCCN1CCN(Cc2cccc3ccccc23)CC1	none (no result: tim23-1 inh, PfHsp90 set2, tim10-1 inh, TIM10 inh)
COc1ccc(CCNC(=O)c2ccc(NC(=O)CC3SC(N4CCCCC4)=NC3=O)cc2)cc1 (stereo not given)	none (no result: tim23-1 inh, tim10-1 inh, TIM10 inh)
OCC[C@H]1C[C@@H](O)[C@H](O)[C@@]2(CCc3ccccc3O2)O1	none
Cc1cccc(C(=O)O/N=C(\N)c2ccc(Cl)cc2)c1	none
Cc1cc2nc3c(nc2cc1C)C(O)=C3O	none
CC1(C)CC2CC(C)(CN2S(=O)(=O)c2ccc(F)cc2F)C1 (stereo not given)	tim23-1 inh 52 (no result: PfHsp90 set2) | tim23-1 conf 49
O=C(CS(=O)(=O)c1ccccc1)Nc1nc(-c2ccc(F)cc2)cs1	tim23-1 inh 57 | tim23-1 conf 49
Oc1c(Cl)cc(Cl)cc1/C=N/c1nccs1	tim23-1 inh 69 | tim23-1 conf 54
Cc1nn(CC(=O)N2CCOCC2)c(=O)c2nn(-c3ccccc3)c(C)c12	none
Cc1ccc(NC(=O)CCNS(=O)(=O)c2ccc3c(c2)CCC(=O)N3)cc1	none
CC(=C/c1ccccc1)/C=N/NC(=O)c1cccs1	tim23-1 inh 64 (no result: PfHsp90 set2) | tim23-1 conf 55
CN(c1ccc(C(=O)Nc2ccc(CC#N)cc2)cc1)S(C)(=O)=O	tim23-1 inh 94 | tim23-1 conf inactive
O=C(NNC(=O)c1ccc([N+](=O)[O-])o1)c1ccccc1	none
O=C(Nc1ccccc1Cl)c1cccc(NC(=O)C2CCCC2)c1	none
O=C1C=C(c2ccc3cc[nH]c3c2)C[C@@H](c2ccc3c(c2)OCO3)C1	tim23-1 inh 55 | tim23-1 conf 47
Oc1ccc(Cl)cc1CNCc1ccc(Cl)cc1	tim23-1 inh 60 | tim23-1 conf 38
Cc1nnc(SCC(=O)Nc2cc(C(F)(F)F)ccc2N2CCOCC2)o1	none (no result: PfHsp90 set2)
O=C(CSCc1ccc(F)cc1)Nc1nc2c(s1)CCCC2	tim23-1 inh 56 | tim23-1 conf 41
Cc1nn(-c2ccccc2)c2c1C(c1cccs1)C(C#N)=C(N)O2 (stereo not given)	tim23-1 inh 61 | tim23-1 conf 60
Cc1cnn(-c2nc(-c3ccccc3)cc(-c3ccccc3)n2)c1	tim23-1 inh 52 | tim23-1 conf 56
CCOc1ccc(OCC)c(S(=O)(=O)n2ccnc2C)c1	none
CCCOc1ccc(/C=c2\sc3ncnn3c2=O)cc1	none
C[C@H](CO)N1C[C@H](C)[C@H](CN(C)C(=O)Nc2ccc(-c3cccs3)cc2)OCc2cnnn2CCCC1=O	none (no result: tim23-1 inh, PfHsp90 set2, tim10-1 inh, TIM10 inh)
COc1c(Cl)cccc1-c1cn2ccccc2n1	tim23-1 inh 55 | tim23-1 conf inactive
NC(=O)C1CCN(C(=O)c2ccc3c(=O)n(Cc4ccco4)c(SCC(=O)c4ccccc4)nc3c2)CC1	tim23-1 inh 58 | tim23-1 conf inactive
O=S(=O)(Cc1ccc(Cl)cc1)Nc1ccc2c(c1)OCO2	tim23-1 inh 59 | tim23-1 conf 49
Cc1ccc(OCCCN2C(=O)C(=O)c3cccc(C)c32)cc1	tim23-1 inh 53 | tim23-1 conf 62
Cc1cc(Cl)ccc1NC(=O)C1CCN(S(C)(=O)=O)CC1	none (no result: PfHsp90 set2)
CC(NC(=O)COC(=O)c1ccc([N+](=O)[O-])s1)c1ccccc1 (stereo not given)	none
O=C(/C(=C/O)N=Nc1ccccc1)c1ccncc1	tim23-1 inh 56 (no result: PfHsp90 set2) | tim23-1 conf inactive
COc1ccc(O)c(C(=O)c2cnn(C(=O)c3cccc(N(C)C)c3)c2)c1	tim23-1 inh 58 | tim23-1 conf 57
C=CCc1c(C)nc(SC)nc1Nc1ccc(C(C)=O)cc1	tim23-1 inh 50 | tim23-1 conf 45
CCCCNC(=S)N/N=C/c1cc(C)ccc1C	tim23-1 inh 53 | tim23-1 conf 42
CCOC(=O)CS(=O)(=O)c1nc(-c2ccc(F)cc2)cc(C(F)(F)F)n1	tim23-1 inh 69 | tim23-1 conf inactive
CC(C)c1nc(SCc2ccccn2)c2c(=O)n(C)c(=O)n(C)c2n1	tim23-1 inh 50 | tim23-1 conf 48
